The sample as a whole holds a higher share of hits than the screen did.
TbREL1 inh: TbREL1 RNA ligase inhibitors, primary screen, biochemical, FRET fluorescence; TbREL1 RNA ligation; RNA-editing ligase 1, mitochondrial (Trypanosoma brucei brucei), P86926; 0.49% of 89,000 active; inhibition, % at 9.66 µM; AID 1117264, 2014;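 active means inhibition above the mean inhibition across all screened compounds plus 3 SD, cut at about 11% in these data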;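 further: 0% = plate median of test wells and 100% = NSC42067 control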
Target sequence (P86926 whole entry, looked up): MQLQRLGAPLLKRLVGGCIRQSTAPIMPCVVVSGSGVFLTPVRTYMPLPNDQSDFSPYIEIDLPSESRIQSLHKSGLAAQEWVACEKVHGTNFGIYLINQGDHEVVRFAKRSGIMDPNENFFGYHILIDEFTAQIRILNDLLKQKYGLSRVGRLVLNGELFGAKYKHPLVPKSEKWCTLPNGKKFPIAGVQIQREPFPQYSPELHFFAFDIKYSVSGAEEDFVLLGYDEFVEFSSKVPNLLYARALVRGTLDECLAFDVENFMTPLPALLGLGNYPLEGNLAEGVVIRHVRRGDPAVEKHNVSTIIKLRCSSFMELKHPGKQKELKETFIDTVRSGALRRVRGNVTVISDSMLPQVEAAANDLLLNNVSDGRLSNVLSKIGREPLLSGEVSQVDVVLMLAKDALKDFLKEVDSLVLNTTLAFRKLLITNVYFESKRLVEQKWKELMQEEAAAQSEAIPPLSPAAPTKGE
TbREL1 confirm: TbREL1 RNA ligase inhibitors, confirmation, biochemical, FRET fluorescence, triplicate | TbREL1 RNA ligation | inhibition, % at 9.66 µM | 37% of 390 active | shares compounds with TbREL1 inh | AID 1117282, 2014;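 active means mean inhibition across replicates above a set limit taken from the earlier primary screen, cut at about 11% in these data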;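 further: 0% = REL1 with substrate and DMSO and 100% = REL1 plus control inhibitor NSC42067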
The depositor's hits bear a star.

SMILES	TbREL1 inh	others
Cc1nc2ccc(NS(=O)(=O)c3ccc(F)cc3F)cc2s1	2.2
CCOC(=O)Cc1nnc(NC(=O)COc2ccc(C)cc2)s1	0.4
NS(=O)(=O)c1ccc(F)c(C(=O)O)c1	3.4
Cc1cc(C)n(CCC(=O)N/N=C/c2ccc(Cl)c([N+](=O)[O-])c2)n1	-2.7
O=C(Nc1nc2c(Br)cccc2s1)c1ccc2c(c1)OCCO2	10.5
Cc1ccccc1NC(=O)C1CCCN1S(=O)(=O)c1cccnc1 (stereo not given)	6.4
CN(C)CCOCCOc1ccccc1-c1ccccc1	15.3*	TbREL1 confirm=6.1
COC(=O)C1=C(C)N(C)C(=NCc2ccccc2)NC1c1ccccc1C(F)(F)F (stereo not given)	8.7
Nn1c(SCC(=O)Nc2cc(C(F)(F)F)ccc2Cl)nnc1-c1n[nH]c2c1CCC2	0.0
COc1ccc(CN2C(=O)[C@]3(NCCc4c3[nH]c3ccc(OC)cc43)c3cc(F)ccc32)cc1	-3.5
Cc1ccc(NC(=O)CSc2nnc(-c3cc(-c4ccc(Cl)cc4)n[nH]3)n2N)cc1	3.7
C[C@H]1[C@@H](NC(=O)c2cccc(C(F)(F)F)c2)CC[C@@]23CCCN2C(=O)CCC[C@@H]13	-3.4
O=C(Nc1nnc(SCc2cccc(F)c2)s1)c1ccco1	13.5*	TbREL1 confirm=-0.5
O=Cc1ccc(-c2ccc(C(=O)O)cc2)o1	8.2
O=C(COC(=O)c1ccccn1)NC12CC3CC(CC(C3)C1)C2	-0.2
Cc1onc(-c2ccccc2)c1C(=O)Nc1ccc(S(=O)(=O)N2CCCCC2)cc1	-0.4
Nc1[nH]c(C(=O)c2ccccc2)c(-c2ccc(Br)cc2)c1C(=O)NCCCN1CCOCC1	4.9
Cn1c(SCC(=O)Nc2ccc(S(=O)(=O)Nc3nccs3)cc2)nc2sc3c(c2c1=O)CCCC3	-5.6
O=C(Nc1ccc(C(O)(C(F)(F)F)C(F)(F)F)cc1)c1ccc(F)cc1Cl	6.4
C[C@H]1C2CC(OC(=O)Nc3ccccc3C(F)(F)F)C(C2)[C@H]2CCCCN21 (stereo not given in full)	0.3
Cc1ccc(N(C(=O)c2ccco2)C(C(=O)NC2CCCC2)c2ccco2)c(C)c1 (stereo not given)	-1.7
CSc1ccc(-c2cnc(N3CCC(C(N)=O)CC3)s2)cc1	3.1
O=C1CCCCC1Nc1ccc([N+](=O)[O-])cc1 (stereo not given)	18.3*	TbREL1 confirm=1.9
Cc1cccc(NCC(=O)N/N=C/c2cccc(Br)c2)c1	11.7*	TbREL1 confirm=-0.6
CN1CCN(C2CCN(Cc3ccc(O)c4ncccc34)CC2)CC1	16.6*	TbREL1 confirm=8.0
SMILES	TbREL1 inh	others
C[C@@H]1CN([C@H](C)CO)C(=O)c2cc(NC(=O)Nc3ccccc3)ccc2O[C@@H](C)CCCCO[C@H]1CN(C)S(=O)(=O)c1ccc(F)cc1	-2.9
CC(C)[C@H](NS(=O)(=O)c1ccc(F)cc1F)C(=O)N1CCC[C@H]1C(=O)NCCc1ccccc1Cl	-2.6
CCc1ccc(NC(=O)c2cc(C(C)C)on2)cc1	5.1
COc1ccc(C[C@H]2CN3C(=NC[C@H]3Cc3ccccc3)N2CCNC(=O)CCC2CCCCC2)cc1	11.5*	TbREL1 confirm=18.7*
O=C(c1cc2cc(Cl)ccc2o1)N1CCCC1	1.9
CC(=O)Nc1cc2c3ccccc3ccc2c2ccccc12	32.5*	TbREL1 confirm=4.6
O=C(CSc1nnc(COc2ccccc2)n1-c1ccccc1)Nc1ccc2c(c1)OCCO2	-3.3
CC(C)c1csc2nc3n(c(=O)c12)CCCCC3	5.2
CCOC(=O)c1oc2cccc(O)c2c1C	0.9
Nc1scn[n+]1Cc1cccc2cccnc12	1.9
CCOC(=O)Cn1c(=NC(=O)c2cccs2)sc2cc(C(=O)OC)ccc21	10.2
Nc1ccc2c(c1)C(=O)C(=O)c1ccccc1-2	61.0*	TbREL1 confirm=87.0*
O=C(O)COCc1nc2ccccc2s1	11.9*	TbREL1 confirm=7.3
COc1cc(C=Nn2c(-c3ccc(F)cc3)n[nH]c2=S)ccc1OCc1ccccc1	-0.6
CS(=O)(=O)N1CCC(C(=O)NCC2COc3ccccc3O2)CC1 (stereo not given)	-0.4
O=C(c1ccncc1F)N1CCC(n2nnc3ncccc32)CC1	2.3
O=c1c2c3c(sc2nc2n1CCCCC2)CCC3	4.0
O=C(C[n+]1cc2ccccc2c2ccccc21)c1ccccc1	13.1*	TbREL1 confirm=9.4
O=C(Cn1c(=O)oc2ccccc21)c1ccccc1	2.2
COc1cccc(NC(=O)CSc2nnc(-c3ccco3)c(-c3ccco3)n2)c1	11.1*	TbREL1 confirm=5.4
CCOc1ccc(C(=O)Cc2ccc3oc(C(=O)O)cc3c2)c(O)c1	-1.6
COc1ccc(CNC2CCC23CCCCC3)cc1OC (stereo not given)	-3.4
O=C1NC(=S)S/C1=C\c1ccc(SCc2ccccc2)o1	42.7*	TbREL1 confirm=7.0
C/C(=N\NC(=O)C1CC1)c1ccc(C)c(C)c1	-1.9
C/C(=N/NC(=O)c1ccoc1C)c1cccs1	0.7
SMILES	TbREL1 inh	others
O=C(Nc1ccc(N2C(=O)[C@@H]3[C@H](C2=O)[C@@H]2C=C[C@H]3C2)c(Cl)c1)c1ccccn1	2.4
Cc1ccc(-n2c(Cc3cccs3)nnc2SCC(=O)Nc2ccc(OCc3ccccc3)cc2)cc1	2.4
CC(C)c1ccc(CNCc2ccccc2)cc1	1.9
COc1ccc(/C=N/NC(=O)Cn2nc([N+](=O)[O-])cc2C)c(OC)c1OC	-4.5
Cc1ccc(OCc2nnc(SCC(=O)c3ccc4ccccc4c3)n2-c2ccc(Cl)cc2)cc1	-3.0
CCCCCn1nnnc1C1(C)Cn2nccc2C(=O)N1Cc1ccco1 (stereo not given)	-0.4
CC(C)c1ccc(NC(=O)CSc2nnc(-c3ccco3)n2C)cc1	2.8
COc1ccc(C(C(=O)N(C)C2CCCC2)N(Cc2ccc(F)cc2)C(=O)c2csc(N3CCOCC3)n2)cc1OC (stereo not given)	-2.6
C#CCNC(=O)C[C@H]1C[C@@]2(C(=O)OC)C(=C[C@H](C3CCCC3)O[C@@H]2C)N(Cc2cccc3ccccc23)C1=O	-3.0
COc1ccc(C2C(C(=O)NCc3ccccn3)c3cc(OC)c(OC)cc3C(=O)N2C)cc1 (stereo not given)	-0.6
CC(=O)N1CCN(C2=Nc3ccccc3Sc3ccccc32)CC1	0.7
